Results taken from the supplement of paper PMC3545927.
This is one part of the list. The true hit rate is not given.

B1: HC107 (peptide)
chain: CAVVCCWMSYAGNASASA
B2: HC2502 (peptide)
chain: CASQPCSAHLAGNASASA
B3: FS-2646 (peptide)
chain: CARARRGTSGAGNASASA
B4: FS-2642 (peptide)
chain: CARARRDHFSAGNASASA
B5: FS-2481 (peptide)
chain: CARARRSASPAGNASASA
B6: FS-2645 (peptide)
chain: CARARRGGGSAGNASASA
B7: FS-1817 (peptide)
chain: CARARRGLRGAGNASASA
B8: FS-3150 (peptide)
chain: CARARRDAGPAGNASASA
B9: FS-2131 (peptide)
chain: CARARRGPSPAGNASASA
B10: FS-1718 (peptide)
chain: CARHYKSASPAGNASASA
B11: HC2481 (peptide)
chain: CANTPCSAHLAGNASASA
B12: HC1728 (peptide)
chain: CAMEECSWHLAGNASASA
B13: HC277 (peptide)
chain: CAGNASRCWVAGNASASA
B14: FS-2647 (peptide)
chain: CARARRGVEVAGNASASA
B15: HC1240 (peptide)
chain: CAQLPCEPEPAGNASASA
B16: HC1585 (peptide)
chain: CAFFSVLIARAGNASASA
B17: FS-1620 (peptide)
chain: CAYLLRRRRNAGNASASA
B18: FS-1007 (peptide)
chain: CAHLSRRRRNAGNASASA
B19: HC178 (peptide)
chain: CAYLLPRRGPAGNASASA
B20: HC1144 (peptide)
chain: CAECTTPCSGAGNASASA
B21: HC1552 (peptide)
chain: CAITSCSSNVAGNASASA
B22: HC2233 (peptide)
chain: CAEVVTSTRVAGNASASA
B23: FS-1311 (peptide)
chain: CAATSRKRRVAGNASASA
B24: FS-1371 (peptide)
chain: CALSARRFRVAGNASASA
B25: FS-3099 (peptide)
chain: CARSVRKVIVAGNASASA
B26: HC1007 (peptide)
chain: CAAIIPDREVAGNASASA
B27: FS-114 (peptide)
chain: CAAIGRSRRVAGNASASA
B28: FS-603 (peptide)
chain: CAKSVRKRRVAGNASASA
B29: EK7 (peptide)
chain: CADDDKIVGGAGNASASA
B30: HC439 (peptide)
chain: CASTGFTKVCAGNASASA
B31: HC396 (peptide)
chain: CAPISYANGSAGNASASA
B32: HC1680 (peptide)
chain: CACEECSQHLAGNASASA
B33: HC1203 (peptide)
chain: CAVSAEEYVEAGNASASA
B34: FS-456 (peptide)
chain: CALHGRRRREAGNASASA
B35: FS-2900 (peptide)
chain: CARDARRLKEAGNASASA
B36: FS-355 (peptide)
chain: CALNRRRRREAGNASASA
B37: FS-921 (peptide)
chain: CAVFARHLREAGNASASA
B38: FS-1707 (peptide)
chain: CARFYRSRKKAGNASASA
B39: FS-494 (peptide)
chain: CARRNRRRREAGNASASA
B40: HC1960 (peptide)
chain: CACCTTPCSGAGNASASA
B41: HC581 (peptide)
chain: CAWCLWWLQYAGNASASA
B42: HC435 (peptide)
chain: CAWFGCTWMNAGNASASA
B43: HC392 (peptide)
chain: CATDFDQGWGAGNASASA

Molecular target: furin, P09958
Assay: furin cleavage Z-score vs untreated control; higher = more cleavage, active = 3.5 or more, inactive = 1 or less, 8 variable residues between constant flanks
Summary of the method: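 Peptides 8 residues long, fused to a cDNA oligonucleotide, were fixed to magnetic beads by the N-terminus and exposed to purified furin. The 0.01 ml reactions contained 50 mM HEPES pH 7.5 with CaCl2 and NaCl at 1:10 enzyme:substrate and ran 7.5, 15 or 30 min. For the cleavage Z-score, log counts of sequenced released DNA were compared with furin-free reactions, lowess-adjusted and scaled by median absolute deviation.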

furin, P09958, sequence (P09958 whole entry): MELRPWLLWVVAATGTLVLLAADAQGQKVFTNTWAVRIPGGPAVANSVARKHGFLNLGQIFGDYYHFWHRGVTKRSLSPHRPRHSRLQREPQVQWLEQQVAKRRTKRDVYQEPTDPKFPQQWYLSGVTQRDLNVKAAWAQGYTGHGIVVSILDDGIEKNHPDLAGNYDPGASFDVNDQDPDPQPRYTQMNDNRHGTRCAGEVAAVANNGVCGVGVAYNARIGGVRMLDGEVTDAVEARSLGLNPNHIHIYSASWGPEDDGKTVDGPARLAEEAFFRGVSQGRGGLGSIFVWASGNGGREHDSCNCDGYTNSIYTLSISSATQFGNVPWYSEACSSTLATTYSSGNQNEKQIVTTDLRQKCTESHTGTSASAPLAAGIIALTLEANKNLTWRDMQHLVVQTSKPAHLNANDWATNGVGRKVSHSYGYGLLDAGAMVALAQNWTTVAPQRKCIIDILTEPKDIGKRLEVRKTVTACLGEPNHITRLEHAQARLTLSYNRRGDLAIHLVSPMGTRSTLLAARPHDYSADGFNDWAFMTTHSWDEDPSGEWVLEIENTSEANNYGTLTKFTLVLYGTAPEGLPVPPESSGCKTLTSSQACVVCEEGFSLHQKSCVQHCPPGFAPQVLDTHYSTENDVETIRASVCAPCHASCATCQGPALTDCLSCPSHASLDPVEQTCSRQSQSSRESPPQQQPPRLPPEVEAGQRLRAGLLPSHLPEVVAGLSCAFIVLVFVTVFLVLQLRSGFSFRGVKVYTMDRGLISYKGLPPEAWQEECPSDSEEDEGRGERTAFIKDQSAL

| Sequence | furin cleavage Z-score (7.5 min) | furin cleavage Z-score (15 min) | furin cleavage Z-score (30 min) |
| --- | --- | --- | --- |
| B1 | -0.895 (inactive) | 0.873 (inactive) | -1.73 (inactive) |
| B2 | -0.0566 (inactive) | 0.435 (inactive) | 0.0846 (inactive) |
| B3 | 3.84 (active) | 5.25 (active) | 5.55 (active) |
| B4 | 1.38 | 1.33 | 3.76 (active) |
| B5 | 8.11 (active) | 8.29 (active) | 5.23 (active) |
| B6 | -0.34 (inactive) | -0.574 (inactive) | 0.0356 (inactive) |
| B7 | 1.71 | 0.637 (inactive) | 3.32 |
| B8 | 10.1 (active) | 11.6 (active) | 7.77 (active) |
| B9 | -1.25 (inactive) | -0.123 (inactive) | -0.828 (inactive) |
| B10 | -1.62 (inactive) | -1.27 (inactive) | -1.9 (inactive) |
| B11 | -0.479 (inactive) | -0.245 (inactive) | 0.352 (inactive) |
| B12 | -0.727 (inactive) | 1.63 | 1.16 |
| B13 | -0.19 (inactive) | 0.165 (inactive) | -0.828 (inactive) |
| B14 | 4.52 (active) | 5.87 (active) | 6.09 (active) |
| B15 | 0.775 (inactive) | -0.524 (inactive) | -0.783 (inactive) |
| B16 | -2.48 (inactive) | -0.777 (inactive) | -0.815 (inactive) |
| B17 | 5.7 (active) | 4.73 (active) | 3.09 |
| B18 | 11.1 (active) | 9.66 (active) | 7.89 (active) |
| B19 | -0.496 (inactive) | -0.768 (inactive) | -0.313 (inactive) |
| B20 | -0.495 (inactive) | -0.922 (inactive) | -0.582 (inactive) |
| B21 | 0.153 (inactive) | 0.128 (inactive) | 0.563 (inactive) |
| B22 | -0.495 (inactive) | 0.515 (inactive) | -0.63 (inactive) |

| Sequence | furin cleavage Z-score (7.5 min) | furin cleavage Z-score (15 min) | furin cleavage Z-score (30 min) |
| --- | --- | --- | --- |
| B23 | 7.4 (active) | 11 (active) | 9.97 (active) |
| B24 | 0.442 (inactive) | -0.766 (inactive) | 0.226 (inactive) |
| B25 | 0.811 (inactive) | -1.26 (inactive) | 0.845 (inactive) |
| B26 | -0.132 (inactive) | -0.083 (inactive) | -0.0846 (inactive) |
| B27 | 2.54 | 1.95 | 4.65 (active) |
| B28 | 10.7 (active) | 11.6 (active) | 9.56 (active) |
| B29 | -1.75 (inactive) | -1.15 (inactive) | -0.908 (inactive) |
| B30 | 0.727 (inactive) | -0.241 (inactive) | 0.58 (inactive) |
| B31 | 0.358 (inactive) | -0.237 (inactive) | 0.768 (inactive) |
| B32 | -0.324 (inactive) | -2.23 (inactive) | -0.379 (inactive) |
| B33 | -1.9 (inactive) | 0.0508 (inactive) | 0.782 (inactive) |
| B34 | 12.8 (active) | 11.9 (active) | 10.7 (active) |
| B35 | 0.375 (inactive) | -1.38 (inactive) | -0.471 (inactive) |
| B36 | 12.7 (active) | 12.9 (active) | 8.21 (active) |
| B37 | 5.03 (active) | 6.28 (active) | 4.54 (active) |
| B38 | 0.676 (inactive) | 1.31 | 0.114 (inactive) |
| B39 | 12 (active) | 13.6 (active) | 9.7 (active) |
| B40 | -1.19 (inactive) | -0.424 (inactive) | -0.858 (inactive) |
| B41 | -0.105 (inactive) | -0.224 (inactive) | -0.828 (inactive) |
| B42 | -0.725 (inactive) | 1.68 | 1.37 |
| B43 | -0.591 (inactive) | -2.3 (inactive) | -1.94 (inactive) |
